Reference: the supplement of paper PMC8728848
Shown is part of a subset that was picked to be rich in the strongest signals.

Tests used:
Experiment in all cases: glycan array binding signal (z-score within array); higher = stronger binding
Conditions in all cases: glycan notation: IUPAC condensed, linker removed
Gal6P(b1-4)GlcNAc = biological target: Gal6P(b1-4)GlcNAc
In short: (§1)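 From the Consortium for Functional Glycomics database, 3228 arrays were curated, keeping only those whose protein sequence was available. Binding is given as a within-array Z-score averaged across arrays sharing a protein sequence and across linkers. Negative Z-scores can be read as non-binding.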

GalNAc(a1-3)Gal = biological target: GalNAc(a1-3)Gal
In short: as §1

GalNAc(b1-3)Gal = biological target: GalNAc(b1-3)Gal
In short: as §1

[1] = biological target: GalNAc(b1-3)Gal(a1-4)Gal(b1-4)GlcNAc(b1-3)Gal(b1-4)Glc
In short: as §1

[2] = biological target: GalNAc(b1-4)GlcNAc(b1-2)Man
In short: as §1

Glc(b1-4)Glc = biological target: Glc(b1-4)Glc
In short: as §1

[3] = biological target: GlcNAc(b1-2)Gal(b1-3)GalNAc
In short: as §1

[4] = biological target: GlcNAc(b1-2)[GlcNAc(b1-4)]Man(a1-3)[GlcNAc(b1-4)][GlcNAc(b1-2)[GlcNAc(b1-6)]Man(a1-6)]Man(b1-4)GlcNAc(b1-4)GlcNAc
In short: as §1

GlcNAc(b1-3)Gal(b1-4)Glc = biological target: GlcNAc(b1-3)Gal(b1-4)Glc
In short: as §1

[5] = biological target: GlcNAc(b1-3)Gal(b1-4)GlcNAc(b1-2)Man(a1-3)[GlcNAc(b1-3)Gal(b1-4)GlcNAc(b1-2)Man(a1-6)]Man(b1-4)GlcNAc(b1-4)GlcNAc
In short: as §1

[6] = biological target: GlcNAc(b1-3)Gal(b1-4)GlcNAc(b1-3)Gal(b1-4)GlcNAc(b1-2)[GlcNAc(b1-3)Gal(b1-4)GlcNAc(b1-3)Gal(b1-4)GlcNAc(b1-6)]Man(a1-6)[GlcNAc(b1-3)Gal(b1-4)GlcNAc(b1-3)Gal(b1-4)GlcNAc(b1-2)Man(a1-3)]Man(b1-4)GlcNAc(b1-4)[Fuc(a1-6)]GlcNAc
In short: as §1

[7] = biological target: GlcNAc(b1-3)Gal(b1-4)GlcNAc(b1-3)Gal(b1-4)GlcNAc(b1-3)Gal(b1-4)GlcNAc(b1-3)Gal(b1-4)GlcNAc(b1-2)Man(a1-3)[GlcNAc(b1-3)Gal(b1-4)GlcNAc(b1-3)Gal(b1-4)GlcNAc(b1-3)Gal(b1-4)GlcNAc(b1-3)Gal(b1-4)GlcNAc(b1-2)Man(a1-6)]Man(b1-4)GlcNAc(b1-4)GlcNAc
In short: as §1

[8] = biological target: GlcNAc(b1-3)Gal(b1-4)GlcNAc(b1-3)Gal(b1-4)GlcNAc(b1-3)GalNAc
In short: as §1

[9] = biological target: Neu5Ac(a2-3)Gal(b1-3)GalNAc(b1-3)Gal(a1-4)Gal(b1-4)Glc
In short: as §1

[10] = biological target: Neu5Ac(a2-3)Gal(b1-3)GlcNAc(b1-2)[Neu5Ac(a2-3)Gal(b1-3)GlcNAc(b1-4)]Man(a1-6)[Neu5Ac(a2-3)Gal(b1-3)GlcNAc(b1-2)Man(a1-3)]Man(b1-4)GlcNAc(b1-4)GlcNAc
In short: as §1

[11] = biological target: Neu5Ac(a2-3)Gal(b1-4)GlcNAc(b1-2)Man(a1-3)[Neu5Ac(a2-3)Gal(b1-4)GlcNAc(b1-2)Man(a1-6)]Man(b1-4)GlcNAc(b1-4)[Fuc(a1-6)]GlcNAc
In short: as §1

[12] = biological target: Neu5Ac(a2-3)Gal(b1-4)[Fuc(a1-3)]GlcNAc(b1-2)Man
In short: as §1

[13] = biological target: Neu5Ac(a2-3)Gal(b1-4)[Fuc(a1-3)]GlcNAc(b1-6)[Neu5Ac(a2-3)Gal(b1-3)]GalNAc
In short: as §1

[14] = biological target: Neu5Ac(a2-3)Gal(b1-4)[Fuc(a1-3)]GlcNAc6S
In short: as §1

[15] = biological target: Neu5Ac(a2-6)Gal(b1-4)GlcNAc
In short: as §1

[16] = biological target: Neu5Ac(a2-6)Gal(b1-4)GlcNAc(b1-2)Man(a1-3)[Gal(b1-4)GlcNAc(b1-2)Man(a1-6)]Man(b1-4)GlcNAc(b1-4)GlcNAc
In short: as §1

[17] = biological target: Neu5Ac(a2-6)Gal(b1-4)GlcNAc(b1-2)Man(a1-3)[Neu5Ac(a2-6)Gal(b1-4)GlcNAc(b1-2)Man(a1-6)]Man(b1-4)GlcNAc(b1-4)[Fuc(a1-6)]GlcNAc
In short: as §1

[18] = biological target: Neu5Ac(a2-6)Gal(b1-4)GlcNAc(b1-3)Gal(b1-4)GlcNAc(b1-3)Gal(b1-4)GlcNAc(b1-2)Man(a1-3)[Neu5Ac(a2-6)Gal(b1-4)GlcNAc(b1-3)Gal(b1-4)GlcNAc(b1-3)Gal(b1-4)GlcNAc(b1-2)Man(a1-6)]GalNAc
In short: as §1

[19] = biological target: Neu5Ac(a2-6)Gal(b1-4)GlcNAc(b1-3)[Neu5Ac(a2-6)Gal(b1-4)GlcNAc(b1-6)]GalNAc
In short: as §1

[20] = biological target: Neu5Ac(a2-8)Neu5Ac(a2-3)Gal(b1-3)GalNAc(b1-4)[Neu5Ac(a2-8)Neu5Ac(a2-3)]Gal(b1-4)Glc
In short: as §1

[21] = biological target: Neu5Ac(a2-8)Neu5Ac(a2-3)[Gal(b1-3)GalNAc(b1-4)]Gal(b1-4)Glc
In short: as §1

[22] = biological target: Neu5Ac(b2-6)Gal(b1-4)GlcNAc
In short: as §1

[23] = biological target: Neu5Gc(a2-8)Neu5Gc(a2-3)Gal(b1-4)GlcNAc(b1-3)Gal(b1-4)GlcNAc
In short: as §1

B1: Agalectin (Anopheles gambiae) (protein)
chain: MSNRPFTAKFPRYPENGDEVFIRGKLKDDAKSFSVNFCLPRPAQVAEHQTPPYIALHFKTIYDERDDTSRVVLNWKNLQWQQEEVLDNYWHVDRSQTFRVVFRLHEDCIKVFVNSVDHPPDYQFPVQLPLDQIESIELWDDVEHVEEISFRYDNGNSY
glycan array binding signal (z-score) (Gal6P(b1-4)GlcNAc): -0.335 | glycan array binding signal (z-score) (GalNAc(a1-3)Gal): -0.221 | glycan array binding signal (z-score) (GalNAc(b1-3)Gal): -0.678 | glycan array binding signal (z-score) [1]: 0.038 | glycan array binding signal (z-score) [2]: 0.499 | glycan array binding signal (z-score) (Glc(b1-4)Glc): -0.613 | glycan array binding signal (z-score) [3]: -1.34 | glycan array binding signal (z-score) [4]: -0.389 | glycan array binding signal (z-score) (GlcNAc(b1-3)Gal(b1-4)Glc): -0.291 | glycan array binding signal (z-score) [5]: -0.912 | glycan array binding signal (z-score) [6]: 3.5 | glycan array binding signal (z-score) [7]: 3.07 | glycan array binding signal (z-score) [8]: -0.362 | glycan array binding signal (z-score) [9]: 0.518 | glycan array binding signal (z-score) [10]: 0.945 | glycan array binding signal (z-score) [11]: -0.933 | glycan array binding signal (z-score) [12]: 0.193 | glycan array binding signal (z-score) [13]: 3.95 | glycan array binding signal (z-score) [14]: 3.86 | glycan array binding signal (z-score) [15]: 0.241 | glycan array binding signal (z-score) [16]: -0.321 | glycan array binding signal (z-score) [17]: 5.84 | glycan array binding signal (z-score) [18]: 2.96 | glycan array binding signal (z-score) [19]: -0.501 | glycan array binding signal (z-score) [20]: 0.647 | glycan array binding signal (z-score) [21]: -0.464 | glycan array binding signal (z-score) [22]: -0.879 | glycan array binding signal (z-score) [23]: 0.981
